From PMC4336329 (PLoS ONE, 2015) come the findings set out here.

Screen size: about 310,000 compounds; about 14,000 (4.5%) showed an effect of 50% or more. The effect is printed as a negative number. The sample as a whole holds a higher share of strong results than the screen did.
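Also: peak tail current of the secondary pulse compared with the same well before compound.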

Sequence of human ether-à-go-go-related gene (hERG) potassium channel (Q12809 whole entry, looked up): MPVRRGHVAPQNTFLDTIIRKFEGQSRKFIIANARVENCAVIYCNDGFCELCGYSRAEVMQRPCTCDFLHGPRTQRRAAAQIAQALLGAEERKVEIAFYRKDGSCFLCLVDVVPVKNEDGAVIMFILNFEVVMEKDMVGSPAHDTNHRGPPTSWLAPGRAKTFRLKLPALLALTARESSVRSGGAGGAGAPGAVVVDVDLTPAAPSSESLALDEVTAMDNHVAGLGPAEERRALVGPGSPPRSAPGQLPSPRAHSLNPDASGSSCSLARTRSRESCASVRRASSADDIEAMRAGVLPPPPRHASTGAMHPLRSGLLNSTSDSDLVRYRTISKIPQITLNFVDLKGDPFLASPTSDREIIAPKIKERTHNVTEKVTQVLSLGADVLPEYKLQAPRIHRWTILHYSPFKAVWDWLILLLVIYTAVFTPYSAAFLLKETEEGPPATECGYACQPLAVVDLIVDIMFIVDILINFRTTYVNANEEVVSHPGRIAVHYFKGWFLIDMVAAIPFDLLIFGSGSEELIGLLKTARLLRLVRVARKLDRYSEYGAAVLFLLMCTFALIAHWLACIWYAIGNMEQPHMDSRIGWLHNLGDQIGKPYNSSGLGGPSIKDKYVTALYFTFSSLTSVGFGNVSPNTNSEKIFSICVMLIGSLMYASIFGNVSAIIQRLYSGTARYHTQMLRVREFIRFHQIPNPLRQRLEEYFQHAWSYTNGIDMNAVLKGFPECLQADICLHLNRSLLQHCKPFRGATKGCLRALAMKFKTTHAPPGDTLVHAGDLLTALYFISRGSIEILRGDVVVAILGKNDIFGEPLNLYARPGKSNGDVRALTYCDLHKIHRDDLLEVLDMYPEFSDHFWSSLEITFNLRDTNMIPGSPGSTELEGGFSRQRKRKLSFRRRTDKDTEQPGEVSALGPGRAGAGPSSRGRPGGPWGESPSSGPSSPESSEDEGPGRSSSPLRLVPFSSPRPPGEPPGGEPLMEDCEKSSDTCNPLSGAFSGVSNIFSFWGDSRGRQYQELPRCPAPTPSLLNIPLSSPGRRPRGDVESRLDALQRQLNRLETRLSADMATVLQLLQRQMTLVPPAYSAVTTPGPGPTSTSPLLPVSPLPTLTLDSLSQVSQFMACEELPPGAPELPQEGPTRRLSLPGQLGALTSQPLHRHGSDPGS

The experiment concerns the target human ether-à-go-go-related gene (hERG) potassium channel (human, UniProt Q12809). Put plainly: primary screen, population patch clamp on CHO cells stably expressing hERG; higher = less effect of the substance.
For `CCOc1ccc(C(c2c(NC(=O)c3ccccc3)sc(C)c2C)N2CCN(CCO)CC2)cc1` (centres unmarked), the “hERG current change (%, negative = inhibition) at 10uM” value was -21.1%.
`COc1cc(C(CC(=O)N2CCCC2)c2c(OC)cc(OC)c3ccc(=O)oc23)cc(OC)c1OC` (centres unmarked): the “hERG current change (%, negative = inhibition) at 10uM” value was found to be 2.42%.
As to `Cc1cccn2c(=O)c3cc(C(=O)NCC4CCCO4)c(=N)n(C4CCCC4)c3nc12` (centres unmarked), the “hERG current change (%, negative = inhibition) at 10uM” value is -74.8%.
Next, `CCN(CC(=O)NCc1ccc(Cl)cc1)C(=O)/C=C/c1ccccc1`: -46%; `CC(CN1C(C)CCCC1C)OC(=O)c1ccc(Cl)cc1` (centres unmarked): -44.8%; `COc1cc(N2Cc3ccccc3C2)ccc1C=O`: -3.61%.
As for `O=C(CCn1c(=O)c2ccccc2n(Cc2ccccc2)c1=O)NCc1ccc2c(c1)OCO2`, the “hERG current change (%, negative = inhibition) at 10uM” value is on record as -4.33%.
Turning to `COCC(C)OC(=O)/C(C#N)=C\c1coc2ccc(C)cc2c1=O` (centres unmarked), the “hERG current change (%, negative = inhibition) at 10uM” value is -20.9%.
Regarding `Cn1c(CN2CCOCC2)nc2cc(NC(=O)COc3ccccc3)ccc21`, the “hERG current change (%, negative = inhibition) at 10uM” value is -0.505%.
As to `CCOC(=O)N1CCN(C(=O)c2cccc(NC3=NC4CS(=O)(=O)CC4S3)c2)CC1` (centres unmarked), the “hERG current change (%, negative = inhibition) at 10uM” value turned out to be 4.31%.
Next, `COc1ccc(C2c3ccc4ccccc4c3Oc3ncn(CCCO)c(=N)c32)cc1` (centres unmarked): -71.6%; `Clc1ccc(CNc2nc(CN3CCOCC3)nc3scc(-c4ccccc4)c23)cc1`: -9.73%; `N#Cc1ccc(Oc2nc(Nc3ccc(F)cc3)nc(N3CCCC3)n2)cc1`: 1.63%.
On to `O=C(CCN1C(=O)COc2ccccc21)NCCCN1CCN(c2ccc(F)cc2)CC1`, for which the “hERG current change (%, negative = inhibition) at 10uM” value was -63.7%.
As for `C[n+]1ccc(/C=N/Nc2nc(Cl)c(C#N)c(Cl)c2Cl)cc1.[Cl-]`, the “hERG current change (%, negative = inhibition) at 10uM” value was 20.2%.
As to `CN(C)C(=S)Nc1ccc([N+](=O)[O-])cc1`, the “hERG current change (%, negative = inhibition) at 10uM” value turned out to be -0.053%.
In the case of `Cc1cc(C(=O)NNc2cc(Cl)ccc2Cl)no1`, the “hERG current change (%, negative = inhibition) at 10uM” value came out at 6.55%.
`Cc1cc(F)ccc1S(=O)(=O)Nc1ccc(C(=O)N2CCCCCC2)cc1`: the “hERG current change (%, negative = inhibition) at 10uM” value is on record as -27.6%.
For `N#Cc1cncc(-c2ccc3c(c2)OCCOCCOCCOCCOCCO3)n1`, the “hERG current change (%, negative = inhibition) at 10uM” value is reported as -86.9%.
For the molecule `Cc1nn(-c2ccccc2)c(N2CCCC2)c1/C=N/NC(=O)c1cc(-c2ccccc2)nc2ccccc12`, the “hERG current change (%, negative = inhibition) at 10uM” value turned out to be 13.3%.
On to `Cc1cc(C(=O)N/N=C/c2ccc(-c3cccc(Cl)c3)o2)n[nH]1`, for which the “hERG current change (%, negative = inhibition) at 10uM” value is given as 11.3%.
Take `COc1cccc(C(=O)C2CCCN(C/C=C/c3ccccc3OC)C2)c1` (centres unmarked): the “hERG current change (%, negative = inhibition) at 10uM” value was -68.4%.
Regarding `O=C(Nc1cccnc1)/C(N=Nc1ccc(Cl)c(C(F)(F)F)c1)=C(\O)c1ccccc1`, the “hERG current change (%, negative = inhibition) at 10uM” value amounted to 29.3%.
`O=C(CN1CCCCC1)Nc1ccccc1-c1ccccc1`: the “hERG current change (%, negative = inhibition) at 10uM” value was found to be -9.07%.
`Cn1nc(C(=O)NCc2ccc(F)cc2)c2c1-c1ccccc1S(=O)(=O)C2`: the “hERG current change (%, negative = inhibition) at 10uM” value is on record as -44.9%.
In the case of `O=[N+]([O-])c1ccc(C(O)CN2CCN(c3ccccc3)CC2)cc1` (centres unmarked), the “hERG current change (%, negative = inhibition) at 10uM” value was -50.3%.
To `CCOC(=O)Cc1csc(NC(=O)CN(C)S(=O)(=O)c2ccc3c(c2)CCC(=O)N3)n1` belongs -15.9%; to `COc1cc(CN2CCCCCC2)c([N+](=O)[O-])cc1OC`, 3.94%.
As for `Cc1ccc2c(CC(=O)OCc3cc(=O)n4c(n3)sc3ccccc34)coc2c1`, the “hERG current change (%, negative = inhibition) at 10uM” value is reported as 5.05%.
On to `Cc1ccc(CNC(=O)CSc2nc(N3CCCCC3)nc(N3CCCCC3)n2)cc1`, for which the “hERG current change (%, negative = inhibition) at 10uM” value is on record as 7.64%.
With `O=C(CSc1nnc2ccc(-c3ccccn3)nn12)Nc1ccc(F)cc1F`, the “hERG current change (%, negative = inhibition) at 10uM” value is listed as -18%.
`COc1ccc(OCC(O)CN2CCC(CN3C(=O)c4cccc5cccc(c45)C3=O)CC2)cc1.Cl` (centres unmarked): the “hERG current change (%, negative = inhibition) at 10uM” value was -59.1%.
In the case of `CCOC(=O)c1cc(C#N)c(C)nc1N(CC)CC`, the “hERG current change (%, negative = inhibition) at 10uM” value was -3.53%.
Regarding `Cc1oc(-c2cc(F)ccc2F)nc1CN1CCN(c2ncnc3ccccc23)CC1`, the “hERG current change (%, negative = inhibition) at 10uM” value is listed as -43.6%.
For the molecule `Cc1ccc(C(=O)N2CCN(c3cccc(Cl)c3)CC2)cc1C`, the “hERG current change (%, negative = inhibition) at 10uM” value is on record as -13.4%.
On to `CN(C)c1cccc(C(=O)N2CCC(n3nccc3NC(=O)C3CCOC3)CC2)c1` (centres unmarked), for which the “hERG current change (%, negative = inhibition) at 10uM” value was determined as 3.5%.
To `O=c1[nH]c(=O)n(Cc2ccco2)c(O)c1C=NCCCn1ccnc1` belongs 16.3%.
As to `O=c1c2ccccc2nc(-c2ccccc2)n1CCCN1CCOCC1`, the “hERG current change (%, negative = inhibition) at 10uM” value is -20.4%.
To `Cc1ccccc1C(=O)NC(=S)N(C)C1CCCCC1` belongs 21.2%.
With `O=C(c1cccc(Cl)c1)N1CCN(Cc2ccccc2F)CC1`, the “hERG current change (%, negative = inhibition) at 10uM” value is recorded as 10.1%.
As for `O=C(NN=C1CCCC1)c1[nH]c2ccc(Cl)cc2c1-c1ccccc1`, the “hERG current change (%, negative = inhibition) at 10uM” value is on record as 7.13%.
Turning to `CCOc1cc(N2CCOCC2)c(OCC)cc1NC(=O)C1=NN(c2cccc(C)c2)C(=O)CC1`, the “hERG current change (%, negative = inhibition) at 10uM” value is listed as -3.8%.
As for `COc1ccc(C(=O)CN2CCN(c3ccc(F)cc3)CC2)cc1`, the “hERG current change (%, negative = inhibition) at 10uM” value is given as -38.3%.
On to `Nc1n[nH]c(-c2ccc([N+](=O)[O-])cc2[N+](=O)[O-])n1`, for which the “hERG current change (%, negative = inhibition) at 10uM” value is 15.4%.
To `CCCCN(C)C(=O)c1nc2ccccn2c1CNCCCn1ncc2ccccc21` belongs -55%; to `COc1ccc(Cl)cc1NC(=O)NCC1CCN(Cc2cc(C)ccc2C)CC1`, -67.7%.
Consider `O=C1/C(=C\c2ccc([N+](=O)[O-])cc2)CCc2ccccc21`, for which the “hERG current change (%, negative = inhibition) at 10uM” value is reported as -6.6%.
